In the library only some 27% were active in any assay of this set; here they are far more common.
CYP2C19 inh = inhibitors of human CYP2C19 | inhibition, % at 5 µM | AID 778 | CYP2C19 Supersomes, luciferin-H EGE luminescence, 30 min | hit rate 21% among 96,000;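 active means CYP2C19 inhibition above a set limit at 5 µM in the primary screen, cut at about 50% in these data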
CYP2C9 act = activators of human CYP2C9; P11712; recombinant CYP2C9, luciferin-H conversion, luminescence; stronger effect = higher value; factor 1 = untreated enzyme, 0 = blocked; activation factor at 5 µM; hit rate 1.4% among 96,000;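 active means activation factor of 2 or more for CYP2C9 at a 5 µM dose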
Target sequence (P11712 whole entry, looked up): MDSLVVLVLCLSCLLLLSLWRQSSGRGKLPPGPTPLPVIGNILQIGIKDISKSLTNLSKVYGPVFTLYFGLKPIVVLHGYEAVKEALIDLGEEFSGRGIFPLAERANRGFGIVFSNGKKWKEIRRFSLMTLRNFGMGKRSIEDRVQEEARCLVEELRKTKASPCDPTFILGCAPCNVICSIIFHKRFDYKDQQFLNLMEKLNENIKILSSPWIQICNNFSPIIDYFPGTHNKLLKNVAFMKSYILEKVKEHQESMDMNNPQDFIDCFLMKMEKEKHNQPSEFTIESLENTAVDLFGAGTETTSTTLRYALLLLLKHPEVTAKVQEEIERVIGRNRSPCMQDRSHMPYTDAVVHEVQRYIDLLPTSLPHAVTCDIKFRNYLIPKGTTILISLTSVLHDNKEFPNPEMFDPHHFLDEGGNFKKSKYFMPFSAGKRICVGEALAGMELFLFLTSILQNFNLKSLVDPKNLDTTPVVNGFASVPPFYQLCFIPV
Cav32 inh = human Cav3.2 channel inhibition, primary screen | hit rate 4% among 100,000 | AID 449739 | B-score at 10 µM | Cav3.2-expressing cells, Fluo-4 calcium fluorescence FDSS; stronger effect = lower value;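 active means single-dose well whose peak fluorescence ratio is a statistical outlier from its plate by either plate-standardised score or position-corrected B-score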
CYP2C19 activ = increases human CYP2C19 enzyme activity. recombinant CYP2C19, luciferin-H EGE luminescence; stronger effect = higher value; 0 = fully inhibited enzyme, 1 = untreated enzyme. 96,000 tested, under 10 active. activation factor at 5 µM;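 active means activation factor of at least 2 at 5 µM in the primary screen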
CYP2C9 inh = human CYP2C9 inhibition; CYP2C9 Supersomes, luciferin-H conversion, luminescence; inhibition, % at 5 µM; P11712; hit rate 20% among 96,000; AID 777;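 active means blocking of liver enzyme CYP2C9 beyond about 50% at 5 µM, limit read from the data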
Of the large screens only hits and unclear results are named; the others gave an inactive call.

CCn1nnnc1SCC(=O)c1cc(OC)ccc1OC	CYP2C19 inh 93
Cc1nn(Cc2ccc(F)cc2)c(C)c1NC(=O)c1cnn2cccnc12	none
COc1ccc(C(=O)OC(C(=O)c2ccc(C)cc2)c2ccccc2)cc1 (stereo unspecified)	CYP2C9 inh 57
COc1ccccc1C(=O)Nc1ccccc1N1CCN(S(C)(=O)=O)CC1	CYP2C19 inh 69, CYP2C9 inh 74
O=C(N/N=C/c1cc(Br)ccc1O)C(=O)Nc1ccccc1OC(F)(F)C(F)F	none
CC1CC1C(=O)Nc1nc(-c2ccccc2)cs1 (stereo unspecified)	Cav32 inh -4
O=C(NC12CC3CC(CC(C3)C1)C2)C1=COCCO1	none
Cc1ccc(N2CC(C(=O)NCCCn3ccnc3)CC2=O)cc1 (stereo unspecified)	CYP2C19 inh 85, CYP2C9 inh 76
C/C(N)=C(/C#N)C(=O)CSc1nnc(COc2ccccc2Cl)o1	none
COc1ccc(-c2nc(CSCC(=O)NC3CCCc4ccccc43)c(C)o2)cc1 (stereo unspecified)	CYP2C19 inh 63, Cav32 inh -8.2, CYP2C9 inh 58
FC(F)(F)c1cccc(Oc2cc(C(F)(F)F)nc(-c3ccccn3)n2)c1	none
Cc1ccc(C(=O)OCC(=O)Nc2ccccc2)cc1NC(=O)c1ccco1	none
COc1ccc(-n2nnnc2/C=C\Nc2ccccc2C(=O)c2ccccc2)cc1	CYP2C19 inh 51
CCOC(=O)NC1(NC2CCCCC2)Oc2ccccc2O1	CYP2C9 inh 57
O=C(Nc1ccccc1C(F)(F)F)N1CCN(c2ccc3nncn3n2)CC1	CYP2C9 inh 71.6
NC(=O)c1sc2nc(N3CCCCC3)c3c(c2c1N)CCCC3	CYP2C9 inh 68
CC12CCC(C(=O)N3CCCc4ccccc43)(CC1=O)C2(C)C (stereo unspecified)	none
O=S(=O)(NCc1ccco1)c1cccc(S(=O)(=O)N2CCOCC2)c1	CYP2C19 inh 50
CCOC(=O)C1C(C#N)=C(N)OC(C)=C1c1ccncc1 (stereo unspecified)	CYP2C19 inh 79.9, CYP2C9 inh 89.9
OC(CSc1c(Cl)cccc1Cl)CN1CCN(c2ccc(F)cc2)CC1 (stereo unspecified)	none
CCCN1CCCc2cc(CN(CCCN3CCOCC3)C(=O)Nc3ccc(OCC)cc3)ccc21	none
COc1cccc(OC)c1C(=O)Nc1cc(C)on1	none (no result: Cav32 inh)
COC(=O)C1=C(C)NC(=O)C1(NC(=O)c1cccnc1)C(F)(F)F (stereo unspecified)	none (no result: CYP2C19 inh, CYP2C9 act, CYP2C19 activ, CYP2C9 inh)
Cc1ccc(SC(c2ccc(C)cc2)C(Cn2cncn2)C(=O)c2ccccc2)cc1 (stereo unspecified)	none
Cc1cc(N(CN2CCCC2=O)C(=O)c2ccccc2)no1	none
CCOC(=O)C1=NN(N=O)C2(CC(=O)N(c3cc(C)cc(C)c3)C2=O)C1 (stereo unspecified)	none (no result: Cav32 inh)
CCOC(=O)N1CCC(N2Cc3cccc(C(=O)Nc4ccc(CC)cc4)c3C2=O)CC1	CYP2C19 inh 94, CYP2C9 inh 100
CS(=O)(=O)N(CC(=O)N1CCN(c2ccc(F)cc2)CC1)c1ccc(F)c(Cl)c1	CYP2C19 inh 71
Cc1ccc2cc(CN(Cc3nnnn3Cc3ccco3)CC3CCCO3)c(=O)[nH]c2c1C (stereo unspecified)	CYP2C19 inh 82, CYP2C9 inh 86
Cc1cccc(-n2cnc3c(c2=O)c2nc4ccccc4nc2n3Cc2ccco2)c1	none
O=C(/C=C/c1ccccc1Cl)NCc1ccco1	CYP2C9 act 2.3
Cc1ccccc1N(CC(=O)N/N=C/c1cc(C)n(-c2ccccc2C)c1C)S(C)(=O)=O	Cav32 inh -9.8, CYP2C9 inh 58
O=C(COC(=O)c1ccc(Br)o1)NCCCc1ccccc1	CYP2C9 inh 71
Cc1nn(C)c(C)c1NC(=O)Nc1cccc(C(F)(F)F)c1	none
COCCCn1c(SCC(=O)Nc2ccc(C(=O)OC)cc2)nc2ccccc2c1=O	CYP2C19 inh 78, CYP2C9 inh 88
COc1ccc(C(C)=O)cc1COc1ccc(-n2cnnn2)cc1	CYP2C19 inh 99, CYP2C9 inh 93
COCCN(CCOC)Cc1c(C)[nH]c2ccccc2c1=O	CYP2C19 inh 65
Cc1ccc2c(CC(=O)O)coc2c1C	none
O=C(NC1CC2CCCC(C1)N2S(=O)(=O)c1ccccc1)C1CCCCC1 (stereo unspecified)	CYP2C9 inh 60

Screening data from PubChem.
